In PubChem BioAssay (NCI) one finds growth inhibition data, which are given here for ten compounds.

Assay [1] is described as follows: NCI Yeast Anticancer Drug Screen. Data for the rad50 strain (AID 155).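 Also: 0% = growth of vehicle-only cultures of the same strain.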 The settings on record: S. cerevisiae rad50 strain growth inhibition, active compounds read high. An outline of the steps: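 Genetically altered yeast (DNA repair pathway); compound treatment; growth inhibition vs vehicle ctrl.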
Assay [2] in a line: NCI Yeast Anticancer Drug Screen. Data for the mec2-1 strain (AID 157). The settings on record: S. cerevisiae mec2-1 strain, active compounds read high. In a few lines:
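Growth inhibition is read against vehicle-treated controls after compound exposure of the mec2-1 yeast strain, which is defective in DNA damage repair or cell cycle control.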

Assay [3] is described as follows: NCI Yeast Anticancer Drug Screen. Data for the sgs1 mgt1 strain (AID 161).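 Also: 0% = growth of cultures given vehicle only.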 The settings on record: S. cerevisiae sgs1 mgt1 strain, active compounds read high. In a few lines:
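Percent growth inhibition was derived by comparing compound-exposed mutant yeast with vehicle-exposed cultures. The strain carries alterations in DNA damage repair.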

The nature of assay [4]: NCI Yeast Anticancer Drug Screen. Data for the cln2 rad14 strain (AID 165).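 Also: 0% = growth equal to vehicle treated cultures.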 The settings on record: S. cerevisiae cln2 rad14 strain, active compounds read high. In a few lines:
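Growth inhibition, relative to vehicle-treated controls, is the read-out. The test organism is a yeast strain with defined genetic alterations, cln2 rad14.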

The nature of assay [5]: NCI Yeast Anticancer Drug Screen. Data for the bub3 strain (AID 167). The settings on record: S. cerevisiae bub3 mutant strain, active compounds read high. In a few lines: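 Yeast carrying a defined mutation is treated with each compound, and growth is compared with that of vehicle-exposed cells to give inhibition.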
Assay [6] is described as follows: NCI Yeast Anticancer Drug Screen. Data for the mlh1 rad18 strain (AID 175). The settings on record: S. cerevisiae mlh1 rad18 strain growth inhibition, active compounds read high. In a few lines: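 Cells of a genetically altered yeast strain, deficient in DNA damage repair, were treated with compound. Their growth was then compared with that of vehicle-treated cultures to give inhibition.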

[7] abbreviates: at 5.0 µM (retest, dose inferred, filed as 0.5).
The mark [8] stands for this setting: at 50.0 µM (retest, dose inferred, filed as 5.0).

This is part of a sample that, as a whole, favours compounds with a hit. Of some 79,000 tested, about 15% had one in any assay. Unmarked numbers belong to inactive results. Calls of active or inactive are those of the source. Rule as the data show it: active = growth inhibition above about 70%; inactive = the rest.

On to `CCCc1cc2c(cc1CS(=O)(=O)CC)OCO2`, for which the growth inhibition was -4% in assay [1] (setting [7]); 9% in assay [1] (setting [8]); -9.1% in assay [1] (at 50.0 µM); -4% in assay [2] (setting [7]); -2% in assay [2] (setting [8]); 2.3% in assay [2] (at 50.0 µM). Moreover, the growth inhibition was -7% in assay [3] (setting [7]); -5% in assay [3] (setting [8]); 1.1% in assay [3] (at 50.0 µM); -7% in assay [4] (setting [7]); 0% in assay [4] (setting [8]); 23.3% in assay [4] (at 50.0 µM). Also, the growth inhibition in assay [5] (setting [7]) was 23%; in assay [5] (setting [8]), 17%; in assay [5] (at 50.0 µM), 16.7%; in assay [6] (setting [7]), -4%; in assay [6] (setting [8]), -6%; in assay [6] (at 50.0 µM), 3.75%.
Take `CC([NH-])C(=O)O.[Cu+2].[NH-]C(Cc1cnc[nH]1)C(=O)O` (stereo not given): the growth inhibition is -8% in assay [1] (setting [7]); 7% in assay [1] (setting [8]); 98.9% (active) in assay [1] (at 50.0 µM); -4% in assay [2] (setting [7]); 0% in assay [2] (setting [8]); 99.3% (active) in assay [2] (at 50.0 µM). In addition, the growth inhibition in assay [3] (setting [7]) was -3%; in assay [3] (setting [8]), 1%; in assay [3] (at 50.0 µM), 98.7% (active); in assay [4] (setting [7]), 4%; in assay [4] (setting [8]) it was 12%; in assay [4] (at 50.0 µM), 96% (active). Besides, the growth inhibition in assay [5] (setting [7]) was -5%; in assay [5] (setting [8]), -1%; in assay [5] (at 50.0 µM), 99% (active); in assay [6] (setting [7]), -7%; in assay [6] (setting [8]), 2%; in assay [6] (at 50.0 µM), 98.7% (active).
On to `O=C(SCCCc1ccccc1)c1cc([N+](=O)[O-])cc([N+](=O)[O-])c1`, for which the growth inhibition was 98% (active) in assay [1] (setting [7]); 87% (active) in assay [1] (setting [8]); 75.7% (active) in assay [1] (at 50.0 µM); 100% (active) in assay [2] (setting [7]); 98% (active) in assay [2] (setting [8]); 66.3% in assay [2] (at 50.0 µM). In addition, the growth inhibition in assay [3] (setting [7]) is 99% (active); in assay [3] (setting [8]) it was 94% (active); in assay [3] (at 50.0 µM) it was 85.8% (active); in assay [4] (setting [7]), 94% (active); in assay [4] (setting [8]) it was 89% (active); in assay [4] (at 50.0 µM), 78.6% (active). Moreover, the growth inhibition in assay [5] (setting [7]) is 98% (active); in assay [5] (setting [8]), 98% (active); in assay [5] (at 50.0 µM), 66%; in assay [6] (setting [7]), 98% (active); in assay [6] (setting [8]), 94% (active); in assay [6] (at 50.0 µM), 76.6% (active).
For the compound `COc1cc(C2=NCCO2)cc(OC)c1OC`, the growth inhibition in assay [1] (setting [7]) was -158%; in assay [1] (setting [8]) it was -155%; in assay [1] (at 50.0 µM), 9.4%; in assay [2] (setting [7]) it was -45%; in assay [2] (setting [8]) it was -52%; in assay [2] (at 50.0 µM), -5.5%. In addition, the growth inhibition was -62% in assay [3] (setting [7]); -60% in assay [3] (setting [8]); -3.85% in assay [3] (at 50.0 µM); -59% in assay [4] (setting [7]); -62% in assay [4] (setting [8]); 61.9% in assay [4] (at 50.0 µM). Further, the growth inhibition was -67% in assay [5] (setting [7]); -79% in assay [5] (setting [8]); 0.55% in assay [5] (at 50.0 µM); -196% in assay [6] (setting [7]); -117% in assay [6] (setting [8]); 3.95% in assay [6] (at 50.0 µM).
In the case of `OCCCCCCCCCl`, the growth inhibition in assay [1] (setting [7]) is 0%; in assay [1] (setting [8]), 10%; in assay [1] (at 50.0 µM), 35.5%; in assay [2] (setting [7]) it was -6%; in assay [2] (setting [8]), 6%; in assay [2] (at 50.0 µM), 21.6%. The growth inhibition is 1% in assay [3] (setting [7]); 9% in assay [3] (setting [8]); 45.1% in assay [3] (at 50.0 µM); 8% in assay [4] (setting [7]); 5% in assay [4] (setting [8]); 35.9% in assay [4] (at 50.0 µM). For the same compound, the growth inhibition is -3% in assay [5] (setting [7]); 0% in assay [5] (setting [8]); -24.9% in assay [5] (at 50.0 µM); -1% in assay [6] (setting [7]); 9% in assay [6] (setting [8]); 14.1% in assay [6] (at 50.0 µM).
Turning to `COc1ccc(C2CC(=O)CC(=O)C2)cc1`, the growth inhibition in assay [1] (setting [7]) is -6%; in assay [1] (setting [8]), -23%; in assay [1] (at 50.0 µM), 65.2%; in assay [2] (setting [7]), 5%; in assay [2] (setting [8]) it was -8%; in assay [2] (at 50.0 µM), 10.1%. Also, the growth inhibition in assay [3] (setting [7]) is -7%; in assay [3] (setting [8]) it was 2%; in assay [3] (at 50.0 µM) it was 32.5%; in assay [4] (setting [7]) it was -64%; in assay [4] (setting [8]), -20%; in assay [4] (at 50.0 µM), -3.35%. The growth inhibition was -25% in assay [5] (setting [7]); -15% in assay [5] (setting [8]); 16% in assay [5] (at 50.0 µM); -12% in assay [6] (setting [7]); 0% in assay [6] (setting [8]); 55.5% in assay [6] (at 50.0 µM).
For the compound `O=NNc1ncc(Sc2ccccc2)nc1Sc1ccccc1`, the growth inhibition was -14% in assay [1] (setting [7]); -8% in assay [1] (setting [8]); -0.45% in assay [1] (at 50.0 µM); -11% in assay [2] (setting [7]); 13% in assay [2] (setting [8]); -24.9% in assay [2] (at 50.0 µM). Moreover, the growth inhibition in assay [3] (setting [7]) is -3%; in assay [3] (setting [8]), 20%; in assay [3] (at 50.0 µM) it was 45.5%; in assay [4] (setting [7]) it was 3%; in assay [4] (setting [8]), 11%; in assay [4] (at 50.0 µM), 15.5%. The growth inhibition in assay [5] (setting [7]) was -13%; in assay [5] (setting [8]) it was -11%; in assay [5] (at 50.0 µM) it was -9.1%; in assay [6] (setting [7]), 4%; in assay [6] (setting [8]), 12%; in assay [6] (at 50.0 µM) it was 71.8% (active).
Turning to `CC(C)CCCC(C)C1CCC2(C)C3=CCC4C(C)(CCC(O)C4(C)C)C3=CCC12C` (stereo not given), the growth inhibition was 0% in assay [1] (setting [7]); 83% (active) in assay [1] (setting [8]); 89% (active) in assay [1] (at 50.0 µM); -18% in assay [2] (setting [7]); 94% (active) in assay [2] (setting [8]); 73% (active) in assay [2] (at 50.0 µM). Further, the growth inhibition in assay [3] (setting [7]) was 11%; in assay [3] (setting [8]) it was 95% (active); in assay [3] (at 50.0 µM), 98% (active); in assay [4] (setting [7]), -8%; in assay [4] (setting [8]) it was 84% (active); in assay [4] (at 50.0 µM), 97.7% (active). Further, the growth inhibition in assay [5] (setting [7]) is -6%; in assay [5] (setting [8]) it was 95% (active); in assay [5] (at 50.0 µM) it was 93.3% (active); in assay [6] (setting [7]) it was 21%; in assay [6] (setting [8]), 97% (active); in assay [6] (at 50.0 µM), 90.8% (active).
`COc1cc(CCN=Cc2cc(Cl)cc(Cl)c2O)c([N+](=O)[O-])cc1OC`: the growth inhibition in assay [1] (setting [7]) is 60%; in assay [1] (setting [8]), 74% (active); in assay [1] (at 50.0 µM), 58.8%; in assay [2] (setting [7]), 42%; in assay [2] (setting [8]), 55%; in assay [2] (at 50.0 µM) it was 69.5%. Further, the growth inhibition in assay [3] (setting [7]) was 53%; in assay [3] (setting [8]) it was 95% (active); in assay [3] (at 50.0 µM), 62.4%; in assay [4] (setting [7]), 35%; in assay [4] (setting [8]), 57%; in assay [4] (at 50.0 µM) it was 43%. For the same compound, the growth inhibition is 51% in assay [5] (setting [7]); 94% (active) in assay [5] (setting [8]); 77.7% (active) in assay [5] (at 50.0 µM); 64% in assay [6] (setting [7]); 91% (active) in assay [6] (setting [8]); 62.6% in assay [6] (at 50.0 µM).
Consider `CCCCNCCC1(c2ccccc2)C(=O)Oc2ccccc21` (stereo not given), for which the growth inhibition in assay [1] (setting [7]) was -5%; in assay [1] (setting [8]), 14%; in assay [1] (at 50.0 µM) it was 63.2%; in assay [2] (setting [7]), -4%; in assay [2] (setting [8]) it was 18%; in assay [2] (at 50.0 µM), 57.5%. Moreover, the growth inhibition was -5% in assay [3] (setting [7]); 35% in assay [3] (setting [8]); 59.9% in assay [3] (at 50.0 µM); 0% in assay [4] (setting [7]); -17% in assay [4] (setting [8]); 46.2% in assay [4] (at 50.0 µM). In addition, the growth inhibition in assay [5] (setting [7]) is -5%; in assay [5] (setting [8]), -12%; in assay [5] (at 50.0 µM), -9.45%; in assay [6] (setting [7]) it was -7%; in assay [6] (setting [8]), 10%; in assay [6] (at 50.0 µM) it was 53%.
